Assay [1] deals with Human papillomavirus type 1a protein E7 (residues 44-93). Kind of assay: HPV1a E7 fragment binders on microarrays, primary screen, biochemical, small-molecule microarray, residues 44-93, 635 nm fluorescence (AID 1108).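 Also: E7 fragment applied at 1 µg/mL in TBST for 1 h at 4 C; score combines spot fluorescence with its signal to noise ratio.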 As to conditions: small-molecule microarray binding, fluorescence 635 nm; higher = more signal.
Assay [2] can be described thus: modulators of HCV replicon luciferase signal, primary screen, HCV replication inhibitor project, Huh7 cells, luciferase reporter (AID 1109).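 Also: huh7 hepatoma cells harbouring a luciferase neomycin HCV replicon reporter; luciferase luminescence as measure of HCV replicon replication; test concentration not given here.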 The conditions noted are these: 48 h, higher = more signal.
For assay [3], the target named is Left-right determination factor 2 (Homo sapiens) (UniProt O00292). Kind of assay: LEFTY2 binders on small-molecule microarrays, primary screen, biochemical, small-molecule microarray, 635 nm fluorescence scan (AID 1110). The conditions noted are these: LEFTY2 binding, higher = more signal.
The target of assay [4] is Calmodulin-1 (Homo sapiens) (UniProt P0DP23). In words: CALM1 binders on microarrays, EGTA buffer, profiling panel, biochemical, small-molecule microarray, Cy5-labelled CALM1 (AID 1111).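 Also: labelled calmodulin applied in Tris saline Tween buffer holding calcium plus EGTA and DTT.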 As to conditions: Cy5-CALM1 binding fluorescence, higher = more signal.
Assay [5] has the same target. Kind of assay: calcium-bound CALM1 binders on microarrays, profiling panel, artefact control for SMM control-protein annotation, biochemical, small-molecule microarray, Cy5-labelled CALM1, plus calcium (AID 1112).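 Also: score merges spot fluorescence with signal to noise from triplicate slides.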 The conditions noted are these: Cy5-CALM1 binding fluorescence, higher = more signal.
Assay [6] is described as follows: small-molecule microarray binders of probe aWnt5a, primary screen, biochemical, biotinylated probe, 635/667 nm fluorescence (AID 1113).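 Also: score merges 667 nm fluorescence intensity with signal-to-noise per printed feature.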 The conditions noted are these: higher = more signal.
Assay [7] can be described thus: small-molecule microarray binders of probe aShh, primary screen, biochemical, biotinylated probe, 635/667 nm fluorescence (AID 1114).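 Also: probe is biotin-labelled aShh protein from a stem cell growth factor screen; measures binding of labelled protein to compounds printed on the slide; score merges feature fluorescence at 667 nm with signal-to-noise.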 The conditions noted are these: higher = more signal.
Assay [8] is described as follows: small-molecule microarray binders of probe aNog, primary screen, biochemical, biotinylated probe, 635/667 nm fluorescence (AID 1115).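 Also: probe is biotinylated aNog protein used at 0.15 µg/mL for 1 h at 4 C; z-score combines 667 nm fluorescence of each spot with its signal to noise.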 The conditions noted are these: higher = more signal.
For assay [9], the target named is Torsin-1A-interacting protein 1 (Homo sapiens) (UniProt Q5JTV8). Kind of assay: LAP1 binders from COS7 cell lysate, primary screen, small-molecule microarray, 635/667 nm fluorescence (AID 1116). The conditions noted are these: COS7-hLAP1 lysate binding, 635 nm fluorescence, higher = more signal.
The target in assay [10] is Alpha-bungarotoxin (Bungarus multicinctus) (UniProt P60615). Kind of assay: alpha-bungarotoxin binders on microarray, profiling panel, artefact control for SMM control protein annotation, biochemical, small-molecule microarray, Alexa647 label, 635/667 nm fluorescence (AID 1117). The conditions noted are these: alpha-BTX-A647 binding fluorescence, higher = more signal.
For the next assay, the target named is Albumin (Bos taurus) (UniProt P02769). In words: bovine serum albumin binders on microarray, profiling panel, artefact control for SMM control protein annotation, biochemical, small-molecule microarray, Alexa647 label, 635/667 nm fluorescence (AID 1118).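 Also: score merges 667 nm emission intensity and signal-to-noise per printed compound spot.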 As to conditions: BSA-A647 binding, fluorescence 635 nm, higher = more signal.
Assay [11] is described as follows: small-molecule microarray binders of probe aXIP, primary screen, biochemical, NeuroSMM set, 635/667 nm fluorescence (AID 1119).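 Also: probe is the protein aXip251-270 applied at 1 µg/mL to compound-printed slides; binding of probe to printed compounds measured as 667 nm fluorescence plus signal to noise.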 As to conditions: higher = more signal, called active from +8 up or from −8 down.
Assay [12] in a line: small-molecule binders of probe aNOTCH3, primary screen, biochemical, small-molecule microarray, 635/667 nm fluorescence (AID 1120).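 Also: probe is a biotin-tagged antibody raised against NOTCH3 rather than NOTCH3 protein; score merges spot fluorescence near 667 nm with spot signal to noise.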 As to conditions: higher = more signal.
Assay [13] in a line: small-molecule binders of probe aNOTCH2, primary screen, biochemical, small-molecule microarray, 635/667 nm fluorescence (AID 1121).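 Also: score merges feature fluorescence read at 667 nm with its signal to noise.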 The conditions noted are these: higher = more signal.
The target in assay [14] is Carbonic anhydrase 2 (Homo sapiens) (UniProt P00918). Kind of assay: CAII small-molecule binders, profiling panel, biochemical, small-molecule microarray, Alexa647-labelled CAII (AID 1122). The conditions noted are these: CAII-A647 binding fluorescence, higher = more signal.
Assay [15] is described as follows: COS7 lysate on small-molecule microarray, probe aHis, 635 nm (AID 1123).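 Also: z-score combines 667nm fluorescence intensity with signal-to-noise per printed compound spot.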 As to conditions: COS7 cell lysate, fluorescence, higher = more signal.
Assay [16] in a line: compound binding in COS7 lysate, probe aLAP1, primary screen, cell lysate, small-molecule microarray (AID 1124).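 Also: lysate comes from COS7 cells expressing LAP1 and is applied at 0.3 µg/mL; score merges spot fluorescence near 667 nm with signal-to-noise over triplicate slides.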 The conditions noted are these: probe aLAP1, fluorescence, higher = more signal.
The next assay has as its system Sam68 (KHDRBS1). In words: Sam68 small-molecule binders, primary screen, biochemical, small-molecule microarray, 635 nm fluorescence (AID 1125).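 Also: score merges 667 nm channel intensity with signal to noise over triplicate slides.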 As to conditions: small-molecule microarray binding, higher = more signal.
Assay [17] concerns Chordin-like protein 2 (CHRDL2). Kind of assay: CHRDL2 small-molecule binders, primary screen, biochemical, small-molecule microarray, 635 nm fluorescence (AID 1126).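 Also: printed compound slides probed with Chrdl2 protein at 4 µg/mL for 1 h at 4 C; score merges 667 nm emission intensity with signal to noise over three replicate slides.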 As to conditions: small-molecule microarray binding, fluorescence 635 nm; higher = more signal.
Assay [18] addresses Concanavalin-A (Canavalia ensiformis) (UniProt P02866). In words: ConA small-molecule binders, primary screen, artefact control for SMM control protein annotation, biochemical, small-molecule microarray, Alexa647 label, 635 nm (AID 1127).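 Also: z combines 667 nm emission intensity with signal-to-noise across three replicate slides.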 As to conditions: ConA-A647 binding fluorescence, higher = more signal.

The source made the active and inactive calls.

Chain of Alpha-bungarotoxin (Bungarus multicinctus) (P60615 whole entry, looked up): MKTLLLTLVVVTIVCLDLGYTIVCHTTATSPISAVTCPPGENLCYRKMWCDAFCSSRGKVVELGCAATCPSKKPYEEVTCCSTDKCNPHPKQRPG
Chain of Torsin-1A-interacting protein 1 (Homo sapiens) (Q5JTV8 whole entry, looked up): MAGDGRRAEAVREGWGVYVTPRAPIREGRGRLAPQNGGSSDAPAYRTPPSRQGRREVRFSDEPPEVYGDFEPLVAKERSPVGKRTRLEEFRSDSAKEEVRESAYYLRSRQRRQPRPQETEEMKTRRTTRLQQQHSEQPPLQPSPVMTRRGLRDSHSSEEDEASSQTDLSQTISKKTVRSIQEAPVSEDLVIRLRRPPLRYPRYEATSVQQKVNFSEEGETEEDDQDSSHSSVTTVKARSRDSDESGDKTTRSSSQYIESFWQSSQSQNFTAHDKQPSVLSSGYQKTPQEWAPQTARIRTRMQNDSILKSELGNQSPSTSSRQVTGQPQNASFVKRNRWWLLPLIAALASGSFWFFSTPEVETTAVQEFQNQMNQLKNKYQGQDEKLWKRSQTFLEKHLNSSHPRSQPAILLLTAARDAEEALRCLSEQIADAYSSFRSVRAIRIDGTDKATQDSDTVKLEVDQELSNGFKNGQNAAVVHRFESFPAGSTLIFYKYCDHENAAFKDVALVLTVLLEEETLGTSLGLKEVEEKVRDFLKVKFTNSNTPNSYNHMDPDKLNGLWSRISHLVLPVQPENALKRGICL
Chain of Concanavalin-A (Canavalia ensiformis) (P02866 whole entry, looked up): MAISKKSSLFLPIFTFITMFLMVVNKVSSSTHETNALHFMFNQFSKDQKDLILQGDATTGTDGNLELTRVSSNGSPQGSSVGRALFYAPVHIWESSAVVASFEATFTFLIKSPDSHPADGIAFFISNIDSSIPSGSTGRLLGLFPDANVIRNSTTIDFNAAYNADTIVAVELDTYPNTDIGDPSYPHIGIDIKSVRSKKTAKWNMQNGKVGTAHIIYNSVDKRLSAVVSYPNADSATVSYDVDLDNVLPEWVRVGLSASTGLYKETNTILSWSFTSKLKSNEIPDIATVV
Chain of Albumin (Bos taurus) (P02769 whole entry, looked up): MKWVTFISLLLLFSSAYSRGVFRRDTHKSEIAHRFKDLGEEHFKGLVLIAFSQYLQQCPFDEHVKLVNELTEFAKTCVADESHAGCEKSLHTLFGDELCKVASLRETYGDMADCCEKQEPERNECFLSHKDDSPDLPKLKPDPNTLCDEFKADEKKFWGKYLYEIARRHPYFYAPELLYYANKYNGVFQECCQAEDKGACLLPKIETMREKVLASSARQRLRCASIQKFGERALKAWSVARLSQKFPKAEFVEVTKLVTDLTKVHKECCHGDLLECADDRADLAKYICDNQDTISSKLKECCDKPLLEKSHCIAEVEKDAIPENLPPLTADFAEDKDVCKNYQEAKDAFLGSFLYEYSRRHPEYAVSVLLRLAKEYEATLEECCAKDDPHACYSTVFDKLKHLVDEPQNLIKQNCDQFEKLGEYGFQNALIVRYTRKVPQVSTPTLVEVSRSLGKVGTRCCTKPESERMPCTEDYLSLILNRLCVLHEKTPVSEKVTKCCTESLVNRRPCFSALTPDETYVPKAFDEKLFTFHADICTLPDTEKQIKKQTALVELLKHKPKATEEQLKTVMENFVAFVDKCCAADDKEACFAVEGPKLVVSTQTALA
Chain of Left-right determination factor 2 (Homo sapiens) (O00292 whole entry, looked up): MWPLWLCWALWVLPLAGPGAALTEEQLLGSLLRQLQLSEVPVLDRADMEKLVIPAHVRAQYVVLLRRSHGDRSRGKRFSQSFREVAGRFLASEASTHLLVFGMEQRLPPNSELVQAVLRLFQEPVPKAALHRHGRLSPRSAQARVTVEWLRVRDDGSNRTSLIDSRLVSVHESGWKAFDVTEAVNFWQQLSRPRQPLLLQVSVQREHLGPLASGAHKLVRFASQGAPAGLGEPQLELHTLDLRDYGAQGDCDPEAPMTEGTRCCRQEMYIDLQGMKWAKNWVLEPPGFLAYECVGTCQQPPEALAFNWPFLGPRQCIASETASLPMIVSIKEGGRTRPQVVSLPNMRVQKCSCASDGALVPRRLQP

Consider `CC(C)CN1C(=O)[C@@]2(c3ccc([N+](=O)[O-])cc3)CC(=O)N(C3CCCCC3)[C@@H]2c2ccc(CO)cc21`, for which the composite z-score is -1.25 in assay [1]; -1.69 in assay [3]; -0.311 in [4]; -0.0449 in assay [5]; -0.208 in assay [6]; -0.33 in assay [7]. The composite z-score in assay [8] was -0.181; in assay [9], -0.803; in assay [10], 0.547; with Albumin (Bos taurus) it was -0.124; in assay [12], -0.357; in assay [13], -0.0241. For the same molecule, the composite z-score is 0.77 in [14]; -0.335 in [15]; 0.73 in assay [16]; -0.859 in the assay on Sam68 (KHDRBS1); -1.91 in assay [17]; -0.895 in assay [18]. The same molecule showed a z-score in [2] of -0.707. For the same molecule, the composite Z-score in [11] is 0.659 (inactive).
As to `COC(=O)[C@@]1(Cc2ccc(OC)cc2)[C@H]2c3cc(C(=O)N4CCCC4)n(Cc4nc5ccccc5[nH]4)c3C[C@H]2CN1C(=O)c1ccccc1`, the composite z-score is 1.38 in assay [1]; -0.413 in assay [3]; 2.7 in assay [4]; 1.54 in [5]; 0.216 in [6]; 0.215 in assay [7]. Further, the composite z-score amounted to 2.39 in [8]; 2.79 in assay [9]; 1.07 in assay [10]; 1.08 in the assay with Albumin (Bos taurus); 0.537 in assay [12]; 0.013 in assay [13]. Moreover, the composite z-score in [14] was 0.78; in assay [15], 3.39; in assay [16], 1.13; with Sam68 (KHDRBS1) it was 1.32; in assay [17] it was -0.45; in assay [18], 0.174. In [2], this molecule came in with a z-score of -2.61. In addition, the composite Z-score in assay [11] is 0.234 (inactive).
In the case of `CC1CC/C=C\[C@H]2OC34C=CCN(c5ccc6ccccc6c5)C(=O)[C@H]3N(CCO)C(=O)[C@@H]4C2C(=O)O1` (stereo not given in full), the composite z-score is -0.619 in assay [1]; -2.09 in [3]; -0.832 in assay [4]; -0.202 in assay [5]; -0.205 in [6]; 0.192 in [7]. The composite z-score in assay [8] is 0.831; in assay [9] it was 3.26; in assay [10], -1.01; with Albumin (Bos taurus) it was 0.653; in assay [12] it was -0.19; in assay [13] it was -0.0903. In addition, the composite z-score in assay [14] is 0.829; in assay [15], 0.275; in assay [16], 0.758; with Sam68 (KHDRBS1), 0.0573; in assay [17], -0.628; in assay [18], -1.12. Further, the z-score in assay [2] was -0.626. Moreover, the composite Z-score in [11] is 0.0214 (inactive).
Turning to `CCCCCN1CC=CC23O[C@@H]4C=CCOC(=O)[C@@H]4[C@H]2C(=O)N(C(C)CO)[C@@H]3C1=O` (stereo not given in full), the composite z-score in [1] was -0.967; in assay [3], -1.39; in [4], -0.0225; in assay [5], -0.0583; in assay [6] it was -0.176; in assay [7], -0.0146. Also, the composite z-score is 1.04 in assay [8]; -0.901 in [9]; -0.394 in assay [10]; 0.755 in the assay with Albumin (Bos taurus); -0.403 in assay [12]; -0.12 in assay [13]. The composite z-score in assay [14] is 0.863; in assay [15], -0.284; in [16], -0.0739; in the assay on Sam68 (KHDRBS1) it was -1.22; in assay [17], -0.811; in [18], -0.54. Besides, the z-score in assay [2] amounted to 1.01. Moreover, in [11], the composite Z-score was -0.294 (inactive).
Turning to `COc1cc(CO)cc(I)c1O[C@H]1C=C(C(=O)NCCO)C[C@@H](N(C(=O)c2cc3ccccc3oc2=O)C2CCCCCC2)[C@@H]1O`, the composite z-score in assay [1] is -0.914; in [3], -0.0138; in [4] it was -0.23; in assay [5], -0.769; in assay [6], -0.096; in [7], -0.349. Moreover, the composite z-score in [8] is -0.267; in [9], 0.155; in assay [10], -0.29; with Albumin (Bos taurus), 0.179; in assay [12], 0.0084; in assay [13] it was -0.0282. Also, the composite z-score in assay [14] was -0.177; in assay [15], -0.149; in assay [16], 0.0826; in the assay on Sam68 (KHDRBS1) it was 0.0348; in assay [17] it was 0.13; in [18] it was 0.66. For the same molecule, the z-score in assay [2] was -0.469. Further, the composite Z-score in [11] is -0.161 (inactive).
In the case of `C=CCC(OC(C)=O)[C@@H]1[C@@H](N(Cc2ccc(-c3cccc(C(F)(F)F)c3)o2)C(=O)c2cccc3ccccc23)c2cc(OCCCO)ccc2N1C(=O)Cc1ccc2ccccc2c1` (stereo not given in full), the composite z-score is -0.168 in assay [1]; -0.648 in [3]; 0.0134 in assay [4]; 0.242 in assay [5]; -0.0597 in assay [6]; 0.123 in assay [7]. For the same molecule, the composite z-score was -0.398 in assay [8]; 0.0212 in assay [9]; 0.794 in assay [10]; 0.426 in the assay with Albumin (Bos taurus); -0.0465 in assay [12]; -0.102 in [13]. The composite z-score in assay [14] was 0.0886; in assay [15], 0.58; in assay [16] it was -0.0395; with Sam68 (KHDRBS1), 0.153; in assay [17], 0.421; in assay [18], -0.146. The z-score in assay [2] amounted to 0.395. In addition, the composite Z-score in [11] is 0.111 (inactive).

For the origin of these results see PubChem BioAssay.
